Measured values as given in PubChem BioAssay (EPA / NIEHS).
“And” between values parts separate entries of the source, which are not always exact repeats. Equal values may be shown once. Results filed as inconclusive are left out. Some compounds were tested as several samples or in several runs, with calls that do not always agree. The source made the active and inactive calls. The calls were made as follows, unless noted: active = hit-call score of the fitted dose curve at least 0.9, where 1 is the maximum; inconclusive = response in the unintended direction; inactive = score below 0.9.

Columns and labels:
[1] = target: Glucocorticoid receptor (Homo sapiens) (UniProt P04150); assay: ATG_GR_TRANS: Attagene TRANS-FACTORIAL HepG2 Assay for human Glucocorticoid Receptor (GR) (AID 2282978); conditions: HepG2 Attagene TRANS GR reporter, mRNA transcription;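 also: activators score as hits since higher reporter transcript over DMSO is fitted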
Method in brief: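 HepG2 cells transiently transfected with multiplexed reporter units in which chimeric NR-GAL4 proteins drive GAL4-UAS reporters; 24 h compound exposure. Reporter mRNA measured by RT-PCR, 6-FAM labelling, HpaI digestion and capillary electrophoresis; gain-of-signal fitted versus DMSO.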

[2] = target: Bile acid receptor (Homo sapiens) (UniProt Q96RI1); assay: ATG_FXR_TRANS: Attagene TRANS-FACTORIAL HepG2 Assay for Farnesoid X Receptor (FXR) (AID 2282979); conditions: HepG2 Attagene TRANS FXR-GAL4 reporter transcription;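 also: hits raise reporter mRNA above DMSO so AC50 marks FXR activation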
Method in brief: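 After 24 h chemical treatment of transfected HepG2 cells, GAL4-UAS reporter transcripts driven by an exogenous FXR-GAL4 fusion were measured by RT-PCR and capillary electrophoresis. Increases over DMSO were fitted.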

[3] = target: Oxysterols receptor LXR-beta (Homo sapiens) (UniProt P55055); assay: ATG_LXRb_TRANS: Attagene TRANS-FACTORIAL HepG2 Assay for human Liver X Receptor beta (LXRb) (AID 2282981); conditions: HepG2 Attagene TRANS GAL4-LXRb reporter, mRNA
Method in brief: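 Cells: HepG2, transiently transfected with GAL4-UAS reporter units plus LXRb-Gal4 fusion. Treatment: 24 h. Detection: reporter mRNA by RT-PCR, 6-FAM labelling, HpaI digestion, capillary electrophoresis.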

[4] = target: Hepatocyte nuclear factor 4-alpha (Homo sapiens) (UniProt P41235); assay: ATG_HNF4a_TRANS: Attagene TRANS-FACTORIAL HepG2 Assay for human Hepatocyte Nuclear Factor 4 alpha (HNF4a) (AID 2282982); conditions: HepG2 HNF4a transactivation reporter, mRNA readout
Method in brief: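 Transfected HepG2 reporter cells are dosed for 24 h; reporter RNA is reverse-transcribed, amplified, fluorescently labelled and HpaI-digested before CE sizing. Positive-direction fit against DMSO.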

[5] = ATG_M_06_TRANS: Attagene TRANS-FACTORIAL HepG2 Assay for M06 Transcription Factor (Internal Marker) (AID 2282983); conditions: HepG2 Attagene TRANS M06 internal marker reporter;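 also: reporter transcript level by RT-PCR then capillary electrophoresis fluorescence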
Method in brief: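 Internal-marker background readout from a multiplexed TRANS reporter system in HepG2; 24 h dosing; mRNA induction quantified by RT-PCR plus capillary electrophoresis fluorescence; DMSO as negative control and baseline.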

[6] = target: Nuclear receptor subfamily 4 group A member 2 (Homo sapiens) (UniProt P43354); assay: ATG_NURR1_TRANS: Attagene TRANS-FACTORIAL HepG2 Assay for human Nuclear Receptor Related Protein 1 (NURR1) (AID 2282985); conditions: HepG2 Attagene TRANS reporter, mRNA readout
Method in brief: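 Cells: HepG2, transiently transfected. Exposure: 24 h. Detection: fluorescence of labelled RT-PCR products separated by capillary electrophoresis; upward fit versus DMSO.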

[7] = target: Transcriptional activator Myb (Homo sapiens) (UniProt P10242); assay: ATG_Myb_CIS: Attagene CIS-FACTORIAL HepG2 Assay for human Myeloblastosis (Myb) Proto-Oncogene Transcription Factor (AID 2282986; active = hit-call score of the fitted dose curve at least 0.9, where 1 is the maximum; inactive = score below 0.9); conditions: HepG2 Attagene CIS-FACTORIAL Myb reporter transcription; actives raise or lower the signal
Method in brief: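 HepG2 cells were transiently transfected with cis-regulated multiple reporter transcription units reflecting endogenous Myb activity, then exposed to compound for 24 hours. Reporter mRNA was measured by RT-PCR with capillary electrophoresis; bidirectional fitting versus DMSO baseline.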

[8] = target: Nuclear respiratory factor 1 (Homo sapiens) (UniProt Q16656); assay: ATG_NRF1_CIS: Attagene CIS-FACTORIAL HepG2 Assay for human Nuclear Respiratory Factor 1 (NRF1) Orphan Gene (AID 2282987; active = hit-call score of the fitted dose curve at least 0.9, where 1 is the maximum; inactive = score below 0.9); conditions: HepG2 NRF1 cis-element reporter, Attagene multiplex; actives raise or lower the signal
Method in brief: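 HepG2 cells transiently transfected with multiple reporter transcription units under cis-regulatory promoter control, so endogenous transcription-factor activity is read. After 24 h compound exposure, reporter mRNA quantified by RT-PCR, fluorescent labelling, HpaI digestion and capillary electrophoresis; bidirectional fitting versus DMSO.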

[9] = target: Oxysterols receptor LXR-alpha (Homo sapiens) (UniProt Q13133); assay: ATG_LXRa_TRANS: Attagene TRANS-FACTORIAL HepG2 Assay for human Liver X Receptor alpha (LXRa) (AID 2282980); conditions: HepG2 Attagene TRANS reporter, LXRa transactivation
Method in brief: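 In this multiplexed TRANS system, compounds act on HepG2 cells carrying GAL4-UAS reporter units and a receptor-GAL4 fusion for 24 h. Induced reporter RNA is amplified, fluorescently labelled and sized by capillary electrophoresis, with DMSO as baseline.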

[10] = ATG_M_32_TRANS: Attagene TRANS-FACTORIAL HepG2 Assay for M32 Transcription Factor (Internal Marker) (AID 2282984); conditions: HepG2 Attagene TRANS M32 internal marker reporter;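 also: transcript level of a background control reporter unit measured by RT-PCR and capillary electrophoresis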
Method in brief: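 Using transiently transfected HepG2 cells exposed to test chemicals for 24 h, reporter transcripts are converted to labelled cDNA fragments and quantified by capillary electrophoresis. DMSO defines the activity baseline.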

Measured: AC50

Sequence of Transcriptional activator Myb (Homo sapiens) (P10242 whole entry, looked up): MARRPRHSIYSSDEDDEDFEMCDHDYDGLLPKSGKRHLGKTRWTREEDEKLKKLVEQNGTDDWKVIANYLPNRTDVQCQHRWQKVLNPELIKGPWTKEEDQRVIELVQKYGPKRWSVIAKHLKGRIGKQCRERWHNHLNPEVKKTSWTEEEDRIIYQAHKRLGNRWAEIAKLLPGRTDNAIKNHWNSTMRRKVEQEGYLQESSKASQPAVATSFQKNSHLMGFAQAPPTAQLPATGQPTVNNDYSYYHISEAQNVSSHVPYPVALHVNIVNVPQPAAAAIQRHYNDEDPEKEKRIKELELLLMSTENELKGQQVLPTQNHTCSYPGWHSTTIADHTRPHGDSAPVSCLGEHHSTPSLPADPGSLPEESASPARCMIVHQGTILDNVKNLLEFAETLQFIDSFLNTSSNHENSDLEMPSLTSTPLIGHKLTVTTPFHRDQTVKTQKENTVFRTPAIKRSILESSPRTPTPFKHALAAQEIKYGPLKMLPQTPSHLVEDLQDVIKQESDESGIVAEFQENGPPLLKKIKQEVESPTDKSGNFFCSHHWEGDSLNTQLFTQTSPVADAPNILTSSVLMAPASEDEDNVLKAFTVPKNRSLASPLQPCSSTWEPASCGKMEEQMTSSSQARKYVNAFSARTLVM
Sequence of Bile acid receptor (Homo sapiens) (Q96RI1 whole entry, looked up, the tested form may be a part): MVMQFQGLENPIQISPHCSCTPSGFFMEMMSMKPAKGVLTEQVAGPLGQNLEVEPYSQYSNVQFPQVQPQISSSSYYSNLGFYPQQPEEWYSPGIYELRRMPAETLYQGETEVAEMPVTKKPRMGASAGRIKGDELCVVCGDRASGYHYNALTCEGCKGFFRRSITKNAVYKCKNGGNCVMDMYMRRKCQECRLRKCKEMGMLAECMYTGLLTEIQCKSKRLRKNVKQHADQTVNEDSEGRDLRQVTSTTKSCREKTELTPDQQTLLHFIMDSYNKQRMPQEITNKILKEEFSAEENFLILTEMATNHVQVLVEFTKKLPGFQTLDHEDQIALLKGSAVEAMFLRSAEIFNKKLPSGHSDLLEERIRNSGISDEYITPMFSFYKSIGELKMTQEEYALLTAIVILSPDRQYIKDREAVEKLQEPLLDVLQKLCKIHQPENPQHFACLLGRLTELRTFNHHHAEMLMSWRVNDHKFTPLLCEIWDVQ
Sequence of Nuclear respiratory factor 1 (Homo sapiens) (Q16656 whole entry, looked up): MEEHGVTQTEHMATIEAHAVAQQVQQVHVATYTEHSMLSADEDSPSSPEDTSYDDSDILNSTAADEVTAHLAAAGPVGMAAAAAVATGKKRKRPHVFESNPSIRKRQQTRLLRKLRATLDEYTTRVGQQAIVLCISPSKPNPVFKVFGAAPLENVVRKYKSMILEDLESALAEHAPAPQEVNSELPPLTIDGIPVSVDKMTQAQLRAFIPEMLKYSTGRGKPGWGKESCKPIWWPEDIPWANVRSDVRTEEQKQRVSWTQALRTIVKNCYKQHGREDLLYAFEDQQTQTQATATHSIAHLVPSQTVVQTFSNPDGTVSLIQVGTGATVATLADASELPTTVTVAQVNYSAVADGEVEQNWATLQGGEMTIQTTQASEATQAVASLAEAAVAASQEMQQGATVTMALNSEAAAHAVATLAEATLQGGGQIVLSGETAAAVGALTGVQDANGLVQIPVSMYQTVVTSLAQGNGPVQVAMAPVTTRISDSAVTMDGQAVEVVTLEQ
Sequence of Hepatocyte nuclear factor 4-alpha (Homo sapiens) (P41235 whole entry, looked up): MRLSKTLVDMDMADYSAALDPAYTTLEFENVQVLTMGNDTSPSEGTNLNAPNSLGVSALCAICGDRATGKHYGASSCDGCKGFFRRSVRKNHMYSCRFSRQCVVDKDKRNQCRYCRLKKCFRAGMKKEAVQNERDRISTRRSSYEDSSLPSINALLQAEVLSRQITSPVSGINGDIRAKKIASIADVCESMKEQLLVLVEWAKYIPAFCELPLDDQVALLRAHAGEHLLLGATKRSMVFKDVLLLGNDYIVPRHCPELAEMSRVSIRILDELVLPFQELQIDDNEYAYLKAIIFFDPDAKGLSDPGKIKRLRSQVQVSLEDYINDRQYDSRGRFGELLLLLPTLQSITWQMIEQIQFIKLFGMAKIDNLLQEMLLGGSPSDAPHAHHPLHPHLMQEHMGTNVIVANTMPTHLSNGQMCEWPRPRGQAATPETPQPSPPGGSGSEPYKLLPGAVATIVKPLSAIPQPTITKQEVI
Sequence of Oxysterols receptor LXR-alpha (Homo sapiens) (Q13133 whole entry, looked up, the tested form may be a part): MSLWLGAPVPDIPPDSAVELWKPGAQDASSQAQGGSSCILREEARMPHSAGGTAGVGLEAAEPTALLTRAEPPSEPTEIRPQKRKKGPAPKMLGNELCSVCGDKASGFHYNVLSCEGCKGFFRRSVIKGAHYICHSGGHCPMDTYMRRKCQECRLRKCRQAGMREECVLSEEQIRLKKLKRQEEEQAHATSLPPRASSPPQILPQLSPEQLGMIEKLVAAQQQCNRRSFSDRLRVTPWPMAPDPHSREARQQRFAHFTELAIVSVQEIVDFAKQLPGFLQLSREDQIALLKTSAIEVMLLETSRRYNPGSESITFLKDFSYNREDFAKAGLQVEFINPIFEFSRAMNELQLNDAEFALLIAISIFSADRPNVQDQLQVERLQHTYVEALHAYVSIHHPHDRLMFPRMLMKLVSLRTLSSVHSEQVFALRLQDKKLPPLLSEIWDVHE
Sequence of Oxysterols receptor LXR-beta (Homo sapiens) (P55055 whole entry, looked up, the tested form may be a part): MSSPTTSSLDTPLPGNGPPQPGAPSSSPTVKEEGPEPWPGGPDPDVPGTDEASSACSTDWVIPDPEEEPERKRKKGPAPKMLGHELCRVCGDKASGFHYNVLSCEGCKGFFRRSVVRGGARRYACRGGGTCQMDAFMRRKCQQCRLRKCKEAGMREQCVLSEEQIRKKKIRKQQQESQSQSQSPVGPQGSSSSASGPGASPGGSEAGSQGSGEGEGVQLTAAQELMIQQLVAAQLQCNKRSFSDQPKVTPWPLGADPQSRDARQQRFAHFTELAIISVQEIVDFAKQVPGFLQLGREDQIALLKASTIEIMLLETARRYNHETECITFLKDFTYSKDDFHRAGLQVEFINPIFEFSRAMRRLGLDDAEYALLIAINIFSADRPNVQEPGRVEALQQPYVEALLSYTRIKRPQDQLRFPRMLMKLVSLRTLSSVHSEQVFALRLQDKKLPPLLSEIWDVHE
Sequence of Nuclear receptor subfamily 4 group A member 2 (Homo sapiens) (P43354 whole entry, looked up): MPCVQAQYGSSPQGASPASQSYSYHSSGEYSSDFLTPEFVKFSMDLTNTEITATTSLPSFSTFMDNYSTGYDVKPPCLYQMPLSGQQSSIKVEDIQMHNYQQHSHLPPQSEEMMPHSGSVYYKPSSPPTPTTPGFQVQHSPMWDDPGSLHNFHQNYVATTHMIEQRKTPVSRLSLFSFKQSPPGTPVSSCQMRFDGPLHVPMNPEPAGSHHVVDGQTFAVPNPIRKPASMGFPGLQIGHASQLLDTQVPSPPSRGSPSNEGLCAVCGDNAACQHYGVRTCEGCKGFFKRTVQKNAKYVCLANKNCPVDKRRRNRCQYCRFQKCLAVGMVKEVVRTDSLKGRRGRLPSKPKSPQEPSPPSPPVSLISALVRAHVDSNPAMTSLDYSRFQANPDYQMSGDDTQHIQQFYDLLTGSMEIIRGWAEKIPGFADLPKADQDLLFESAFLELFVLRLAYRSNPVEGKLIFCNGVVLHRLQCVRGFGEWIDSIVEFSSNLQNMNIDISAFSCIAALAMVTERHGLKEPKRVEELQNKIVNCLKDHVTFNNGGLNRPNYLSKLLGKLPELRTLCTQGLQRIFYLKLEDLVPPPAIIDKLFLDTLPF
Sequence of Glucocorticoid receptor (Homo sapiens) (P04150 whole entry, looked up, the tested form may be a part): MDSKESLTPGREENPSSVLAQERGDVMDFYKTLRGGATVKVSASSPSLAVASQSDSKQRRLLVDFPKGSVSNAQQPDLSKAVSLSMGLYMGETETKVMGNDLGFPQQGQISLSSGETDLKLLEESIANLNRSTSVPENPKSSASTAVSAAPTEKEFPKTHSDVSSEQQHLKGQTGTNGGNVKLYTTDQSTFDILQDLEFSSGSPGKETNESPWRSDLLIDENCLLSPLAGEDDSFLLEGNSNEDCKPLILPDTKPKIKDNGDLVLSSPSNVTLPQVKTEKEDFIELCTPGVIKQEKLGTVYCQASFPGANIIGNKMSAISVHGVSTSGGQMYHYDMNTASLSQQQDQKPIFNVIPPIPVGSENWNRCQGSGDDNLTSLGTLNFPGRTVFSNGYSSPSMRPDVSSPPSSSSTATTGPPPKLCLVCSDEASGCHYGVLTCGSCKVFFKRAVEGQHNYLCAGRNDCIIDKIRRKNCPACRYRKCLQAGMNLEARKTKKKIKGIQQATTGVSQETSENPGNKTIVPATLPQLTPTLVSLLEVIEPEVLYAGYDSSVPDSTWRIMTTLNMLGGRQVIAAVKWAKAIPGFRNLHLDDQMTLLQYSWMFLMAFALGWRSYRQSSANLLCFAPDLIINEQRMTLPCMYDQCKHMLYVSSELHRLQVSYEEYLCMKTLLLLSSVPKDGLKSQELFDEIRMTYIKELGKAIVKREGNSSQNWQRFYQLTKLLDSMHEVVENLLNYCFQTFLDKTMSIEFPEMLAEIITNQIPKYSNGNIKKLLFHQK

Cc1cc(CCN2CCN(c3nsc4ccccc34)CC2)cc2c1NC(=O)CC2(C)C
not listed: [9] | [10]
inactive: all other assays above

CC(C)(C)c1cccc(C(C)(C)C)c1O
active: [9] 49.7 µM
not listed: [4] | [5]
inactive: all other assays above

OC1CCC(C2CCCCC2)CC1 (centres undefined)
not listed: [4] | [5]
inactive: all other assays above

Nc1cccc2c(N)cccc12
not listed: [4] | [5] | [9]
inactive: all other assays above

CCCCC(CC)COC(=O)CCCCC(=O)OCC(CC)CCCC (centres undefined)
not listed: [3] | [5] | [10]
inactive: all other assays above

Cc1cc(C)c(O)c(C)c1
inactive: [1] | [2] | [4] | [10] | [7] | [8]

CCc1ccc(CCOc2ccc(CC3SC(=O)NC3=O)cc2)nc1 (centres undefined)
inactive: [1] | [9] | [3] | [4] | [7] | [8]

OCCC(F)(F)C(F)(F)C(F)(F)C(F)(F)C(F)(F)C(F)(F)F
not listed: [4] | [5]
inactive: all other assays above

N#C[C@@H]1CC(F)(F)CN1C(=O)CNC1CC2CCC(C1)N2c1ncccn1 (some centres undefined)
inactive: [1] | [2] | [9] | [10] | [7] | [8]

c1ccc2c(c1)ccc1ccccc12
inactive: [1] | [2] | [3] | [10] | [7] | [8]

CCCCCCCCCCCCN1CCCC1=O
inactive: [1] | [2] | [3] | [10] | [7] | [8]

ClC1=C(Cl)C(Cl)(Cl)C(Cl)=C1Cl
active: [7] 13.6 µM | [8] 14 µM and 9.06 µM
inactive: [1] | [9] | [3] | [4] | [10] | [6] | [7]

COCC(C)O (centres undefined)
not listed: [2] | [4]
inactive: all other assays above

CC(C)(C)c1cc(C(C)(C)C)c(O)c(C(C)(C)C)c1
inactive: [1] | [2] | [9] | [3] | [4] | [10] | [7] | [8]
active: [2] 27.8 µM | [6] 431 nM and 1.32 µM

O=c1c(-c2ccc(O)cc2)coc2cc(O)ccc12
not listed: [5]
inactive: all other assays above

COC(=O)CCCCC(=O)OC
inactive: [1] | [2] | [10] | [6] | [7] | [8]

NC(=O)N(O)[C@@H]1C=C[C@H](Oc2cccc(Oc3ccc(F)cc3)c2)C1
not listed: [5] | [9]
inactive: all other assays above

C=C(C)C(=O)OCCC(F)(F)C(F)(F)C(F)(F)C(F)(F)C(F)(F)C(F)(F)F
not listed: [4] | [5] | [9]
inactive: all other assays above

O=C(O)c1ccccc1C(c1ccc(O)cc1)c1ccc(O)cc1
not listed: [2] | [5]
inactive: all other assays above

Cc1ccc(S(=O)(=O)O)c(C)c1
not listed: [2] | [5]
inactive: all other assays above

CCC(=C(c1ccc(O)cc1)c1ccc(OCCN(C)C)cc1)c1ccccc1
active: [7] 11.3 µM
inactive: [1] | [2] | [9] | [3] | [4] | [5] | [10] | [6] | [7] | [8]

CC(=O)NC1(c2cccc(F)c2)CCN(CC[C@@]2(c3ccc(Cl)c(Cl)c3)CN(c3ccccc3)C(=O)CO2)CC1
active: [1] 62 µM | [8] 57.5 µM
inactive: [2] | [9] | [3] | [4] | [7]

CC[C@H](c1ccc(O)cc1)[C@@H](CC)c1ccc(O)cc1
not listed: [5] | [9]
inactive: all other assays above

NCC(F)(F)C(F)(F)C(F)(F)C(F)(F)C(F)(F)C(F)(F)C(F)(F)F
inactive: [1] | [2] | [4] | [6] | [7] | [8]

CCCOc1sc(C(=O)N2CCC(c3cc(CN)ccc3F)CC2)c(C)c1Br
active: [9] 1.34 µM | [3] 1.46 µM
not listed: [5]
inactive: all other assays above

CCCCC[C@H](O)CC(=O)CCc1ccc(O)c(OC)c1
active: [8] 152 µM
not listed: [4] | [5]
inactive: all other assays above

CCc1nn(C2CCCCC2)c2cc(C3(C#N)CCC(C(=O)O)CC3)ccc12 (centres undefined)
inactive: [1] | [2] | [10] | [6] | [7]
active: [8] 100 µM

CC(O)CO (centres undefined)
inactive: [1] | [2] | [7] | [8]

CCCCCCCCCCCCc1ccccc1S(=O)(=O)O
not listed: [4] | [5]
inactive: all other assays above

CCN(CC)CCNc1ccc(CNC=O)c2sc3ccc(OC)cc3c(=O)c12
active: [1] 1.85 µM | [2] 2.44 µM | [9] 1.26 µM | [3] 1.57 µM | [6] 0.771 µM | [8] 1.04 µM
inactive: [4] | [5] | [10] | [7]

O=C(O)Cc1cc(I)c(Oc2cc(I)c(O)c(I)c2)c(I)c1
active: [6] 23.6 µM
not listed: [2] | [5]
inactive: all other assays above

CCCCCCC(=O)O
not listed: [5]
inactive: all other assays above

CCCOC(=O)c1ccc(O)cc1
not listed: [5] | [6]
inactive: all other assays above

O=C1OC2(c3ccccc31)c1cc(Br)c(O)c(Br)c1Oc1c2cc(Br)c(O)c1Br
not listed: [5]
inactive: all other assays above

Oc1cccc(O)c1
inactive: [1] | [10] | [6] | [8]
active: [3] 0.00623 µM | [7] 2.59 µM

Oc1cc2ccccc2c2ccccc12
not listed: [2] | [4] | [5]
inactive: all other assays above

CC[C@H](C)[C@@H](C(=O)O)n1sc2ccccc2c1=O
inactive: [4] | [10] | [6] | [7] | [8]

CCCCCCCCCCCCCCCS(=O)(=O)Oc1ccccc1
inactive: [2] | [3] | [4] | [7] | [8]

CC1=C(/C=C/C(C)=C/C=C/C(C)=C/C(=O)O)C(C)(C)CCC1
active: [6] 57.2 nM and 278 nM
not listed: [2] | [4]
inactive: all other assays above

COc1cc(CCC(=O)CC(=O)CCc2ccc(O)c(OC)c2)ccc1O
active: [7] 67.6 µM
inactive: [2] | [3] | [4] | [6] | [8]

OCCC(F)(F)C(F)(F)C(F)(F)C(F)(F)C(F)(F)C(F)(F)C(F)(F)C(F)(F)F
active: [8] 242 µM
inactive: [9] | [3] | [4] | [10] | [6] | [7] | [8]

FC(F)(I)C(F)(F)C(F)(F)C(F)(F)C(F)(F)C(F)(F)I
active: [6] 20.8 µM
inactive: [9] | [3] | [7] | [8]

CCOC(=O)CC(O)(CC(=O)OCC)C(=O)OCC
not listed: [2] | [3] | [6]
inactive: all other assays above

c1ccc2c(c1)Cc1ccccc1-2
inactive: [2] | [7] | [8]

C#C[C@]1(O)CC[C@H]2[C@@H]3CCC4=CC(=O)CC[C@@H]4[C@H]3CC[C@@]21C
inactive: [1] | [6] | [7] | [8]

CN(C)C=O
active: [6] 7.38 µM
not listed: [1] | [4] | [5]
inactive: all other assays above

CN1CCC[C@H]1c1cccnc1
inactive: [3] | [4] | [10] | [7] | [8]

CC(C)(C)CC(C)(C)c1ccc(O)c(-n2nc3ccccc3n2)c1
inactive: [2] | [5] | [7] | [8]

CCC(C)(C)C1CCC(O)CC1 (centres undefined)
not listed: [1] | [2]
inactive: all other assays above

Cc1oc(-c2ccccc2)nc1CCOc1ccc(C[C@H](Nc2ccccc2C(=O)c2ccccc2)C(=O)O)cc1
inactive: [1] | [5] | [10] | [7]
active: [6] 19.9 µM | [8] 18.6 µM
